Consider 56 compounds from the antibiotic and cytotoxicity screens of Wong et al. (2023).

Structures are written as SMILES. Hit rate of the full screen: of about 39,000 compounds, about 1,500 (3.8%) were called active. The sample holds actives, similar compounds and a random draw of the others, so the mix is not that of the screen.

The subject of this assay is HSkMC (human skeletal muscle cells). Kind of assay: cytotoxicity call (relative viability < 0.9). To be noted: 10 µM.
As for `CO[C@H]1O[C@H](CO)[C@@H](OC(=O)Nc2ccccc2-c2ccccc2)[C@H](OC(=O)Nc2ccccc2-c2ccccc2)[C@@H]1OC(=O)Nc1ccccc1-c1ccccc1`, the cytotoxicity call was “inactive”.

For the compound `OCc1ccccc1-c1ccccc1`, the cytotoxicity call is “inactive”.

As to `Cn1c(CN)nc2ccccc2c1=O`, the cytotoxicity call is “inactive”.

For `COc1ccccc1CN(C)C[C@@H]1OCc2ccccc2-c2c(n(C)c3ccccc23)C(=O)N([C@@H](C)CO)C[C@@H]1C`, the cytotoxicity call was “inactive”.

As for `COCC(=O)N1CC[C@]2(CC1)CN([C@H](CO)c1c2c2ccc(cc2n1C)OC)C(=O)Nc1ccccc1F`, the cytotoxicity call is “inactive”.

For the compound `C[C@@H]1CN([C@@H](C)CO)C(=O)Cc2cc(NC(=O)Nc3ccc(C(F)(F)F)cc3)ccc2O[C@H]1CN(C)C(=O)Nc1ccc(C(F)(F)F)cc1`, the cytotoxicity call is “inactive”.

In the case of `COc1cccc(S(=O)(=O)N(C)C[C@@H]2Oc3ncc(C#CCN(C)C)cc3C(=O)N([C@H](C)CO)C[C@@H]2C)c1`, the cytotoxicity call was “inactive”.

`C[C@H](CO)N1C[C@H](C)[C@H](CN(C)C(=O)Nc2ccc3c(c2)OCO3)OCc2cn(nn2)CCCC1=O`: the cytotoxicity call is “inactive”.

For the compound `C[C@H]1O[C@@H](O[C@H]2CC[C@@]3(C)[C@@H](CC[C@@]4(C)[C@@H]3CC=C3[C@H]5C[C@](C)(C(=O)O)CC[C@]5(C(=O)O[C@H]5O[C@@H](CO)[C@@H](O)[C@@H](O)[C@@H]5O)CC[C@@]34C)[C@@]2(C)CO)[C@@H](O)[C@@H](O[C@H]2O[C@@H](CO)[C@@H](O)[C@@H](O)[C@@H]2O)[C@@H]1O`, the cytotoxicity call is “inactive”.

Take `CC[C@H]1OC[C@@H]2CN(C(=O)CN(C)C)CC[C@H]21`: the cytotoxicity call was “inactive”.

Regarding `COc1ccc(S(=O)(=O)Nc2ccc3c(c2)CC(=O)N([C@H](C)CO)C[C@@H](C)[C@H](CN(C)Cc2ccc(-c4ccccc4)cc2)O3)cc1`, the cytotoxicity call was “active”.

In the case of `C=CCNC(=O)[C@H]1[C@@H]2C(=O)O[C@@H](c3ccccc3)[C@@H](c3ccccc3)N2[C@@H](c2ccc(O)cc2)[C@]12C(=O)Nc1ccc(C#CC3=CCCCC3)cc12`, the cytotoxicity call is “inactive”.

As for `C[C@@H]1CN([C@H](C)CO)C(=O)c2cc(NC(=O)Nc3ccc(C(F)(F)F)cc3)ccc2O[C@H]1CN(C)CC1CCCCC1`, the cytotoxicity call was “inactive”.

For the compound `C[C@@H]1CN([C@@H](C)CO)C(=O)c2cc(NC(=O)Nc3ccc(C(F)(F)F)cc3)ccc2O[C@@H](C)CCCCO[C@@H]1CN(C)CC1CCCCC1`, the cytotoxicity call was “inactive”.

Take `CC1CCC2(OC1)OC1CC3C4CCC5CC(O)CCC5(C)C4CC(=O)C3(C)C1C2C` (stereo unspecified): the cytotoxicity call is “inactive”.

With `CO[C@@H]1[C@@H](O[C@@H]2O[C@H](C)[C@@H](O[C@H]3C[C@@](C)(O)[C@@H](OC(=O)CC(C)C)[C@H](C)O3)[C@H](N(C)C)[C@H]2O)[C@@H](CC=O)C[C@@H](C)[C@@H](O)/C=C/C=C/CC(C)OC(=O)C[C@H]1OC(C)=O` (stereo partly specified), the cytotoxicity call is “active”.

For the compound `CN1CCN(C(=O)C[C@@H]2CC[C@@H]3[C@H](COC[C@H](O)CN3C(=O)C3CCCC3)O2)CC1`, the cytotoxicity call was “inactive”.

Take `COC(=O)[C@@]12CCC(C)(C)C[C@@H]1[C@@H]1C(=O)C=C3[C@]4(C)C=C(C#N)C(=O)C(C)(C)[C@H]4CC[C@]3(C)[C@@]1(C)CC2`: the cytotoxicity call is “active”.

In the case of `C[C@@H]1CCCCO[C@@H](CN(C)CC2CC2)[C@H](C)CN([C@H](C)CO)C(=O)c2cc(NC(=O)Nc3ccc(C(F)(F)F)cc3)ccc2O1`, the cytotoxicity call was “inactive”.

With `NCc1nncn1-c1ccc(F)cc1`, the cytotoxicity call is “inactive”.

Turning to `COc1nc(N)nc2c1ncn2[C@@H]1O[C@H](CO)[C@@H](O)[C@@H]1O`, the cytotoxicity call was “inactive”.

For `CCOC(=O)C1=CC(OC(CC)CC)C(NC(C)=O)C(N)C1.O=P(O)(O)O` (stereo unspecified), the cytotoxicity call is “inactive”.

Consider `CO[C@@]12[C@H](COC(N)=O)C3=C(C(=O)C(C)=C(N)C3=O)N1C[C@@H]1N[C@@H]12`, for which the cytotoxicity call is “inactive”.

Take `CCCNC(=O)N1C[C@@H](C)[C@@H](OC)CN(C)C(=O)c2ccc(NS(=O)(=O)CC(F)(F)F)cc2OC[C@@H]1C`: the cytotoxicity call is “inactive”.

Turning to `CC(C)[C@@H](CC[C@@H](C)[C@H]1CC[C@H]2[C@@H]3[C@H](O)C[C@H]4C[C@@H](NCCCNCCCCN)CC[C@]4(C)[C@H]3CC[C@]12C)OS(=O)(=O)O`, the cytotoxicity call is “active”.

For the compound `CCCCC(=O)OC1CCC2C3CCc4cc(O)ccc4C3CCC12C` (stereo unspecified), the cytotoxicity call was “inactive”.

Consider `C[C@H](CO)N1C[C@H](C)[C@@H](CN(C)Cc2ccc(Cl)c(Cl)c2)Oc2ccc(NC(=O)Cc3cn(C)c4ccccc34)cc2CC1=O`, for which the cytotoxicity call was “inactive”.

For the compound `C[C@H]1CCCCO[C@@H](CN(C)Cc2ccc(C(F)(F)F)cc2)[C@@H](C)CN([C@@H](C)CO)C(=O)c2cc(NC(=O)c3ccccc3)ccc2O1`, the cytotoxicity call was “active”.

`C[C@H](CO)N1C[C@H](C)[C@@H](CN(C)Cc2ccc(C(F)(F)F)cc2)Oc2ccc(NC(=O)Cn3cnnn3)cc2CC1=O`: the cytotoxicity call is “inactive”.

Consider `NNC(=O)[C@H]1C[C@H]2C[C@@H]1C[C@@H]2C(=O)NN`, for which the cytotoxicity call was “inactive”.

Take `CN(C)CCCNC(=O)C[C@H]1CC[C@H]2[C@@H](COC[C@H](O)CN2C(=O)Nc2cc(Cl)cc(Cl)c2)O1`: the cytotoxicity call was “inactive”.

On to `COCC#Cc1ccc2c(c1)O[C@@H](CN(C)C(=O)C1CCOCC1)[C@H](C)CN([C@H](C)CO)S2(=O)=O`, for which the cytotoxicity call was “inactive”.

For `C[C@@H]1CN([C@H](C)CO)C(=O)c2cc(Br)cnc2O[C@@H]1CN(C)S(=O)(=O)c1ccc(F)cc1`, the cytotoxicity call was “inactive”.

As for `Cc1noc(C)c1S(=O)(=O)N(C)C[C@H]1Oc2ccc(NC(=O)Nc3ccc4c(c3)OCO4)cc2CC(=O)N([C@H](C)CO)C[C@@H]1C`, the cytotoxicity call was “inactive”.

On to `C[C@@H]1CN([C@@H](C)CO)C(=O)c2cc(NS(=O)(=O)c3ccc(F)cc3)ccc2O[C@@H](C)CCCCO[C@@H]1CN(C)Cc1ccc(C(=O)O)cc1`, for which the cytotoxicity call is “inactive”.

For `CC1OC(OC2C(O)CC(OC3C(O)CC(OC4CCC5(C)C(CCC6C5CCC5(C)C(C7=CC(=O)OC7)CCC65O)C4)OC3C)OC2C)CC(O)C1O` (stereo unspecified), the cytotoxicity call is “active”.

As for `COc1cc2c(Oc3ccc(NC(=O)C4(C(=O)Nc5ccc(F)cc5)CC4)cc3F)ccnc2cc1OCCCN1CCOCC1`, the cytotoxicity call was “active”.

In the case of `C[C@@H]1CCCCO[C@H](CN(C)C(=O)Cc2ccccc2)[C@H](C)CN([C@@H](C)CO)C(=O)c2cc(NC(=O)Nc3ccccc3)ccc2O1`, the cytotoxicity call is “inactive”.

For `C[C@H]1CN([C@@H](C)CO)C(=O)Cc2cc(N(C)C)ccc2O[C@@H]1CN(C)S(=O)(=O)c1ccc(F)cc1`, the cytotoxicity call was “inactive”.

As to `COc1ccc(NC(=O)Nc2ccc3c(c2)CC(=O)N([C@H](C)CO)C[C@H](C)[C@@H](CN(C)Cc2ccc(C(F)(F)F)cc2)O3)cc1`, the cytotoxicity call was “inactive”.

On to `C[C@H](CO)N1C[C@H](C)[C@H](CN(C)Cc2ccc(C(=O)Nc3ccccc3N)cc2)Oc2ccc(NC(=O)Cc3cn(C)c4ccccc34)cc2C1=O`, for which the cytotoxicity call was “inactive”.

Take `C[C@H](CO)N1C[C@H](C)[C@H](CN(C)C(=O)C2CCCCC2)Oc2cc(C#Cc3ccncc3)ccc2S1(=O)=O`: the cytotoxicity call was “inactive”.

Regarding `CC(=O)OCC(=O)C1(O)CCC2C3CCC4CC(O)CCC4(C)C3C(=O)CC21C` (stereo unspecified), the cytotoxicity call was “inactive”.

On to `C[C@@H]1CN([C@@H](C)CO)S(=O)(=O)c2ccc(C#Cc3ccccc3)cc2O[C@H]1CN(C)C(=O)Cc1ccccn1`, for which the cytotoxicity call is “inactive”.

As to `Cc1noc(C)c1NC(=O)N(C)C[C@@H]1OCCCC[C@@H](C)Oc2ccc(NC(=O)CCCCCC(=O)Nc3ccccc3N)cc2C(=O)N([C@H](C)CO)C[C@@H]1C`, the cytotoxicity call was “inactive”.

Take `Cc1ccc(S(=O)(=O)Nc2ccc3c(c2)C(=O)N([C@H](C)CO)C[C@H](C)[C@@H](CN(C)S(=O)(=O)c2ccc(F)cc2)OCCCC[C@H](C)O3)cc1`: the cytotoxicity call is “active”.

As for `C[C@@H]1CN([C@@H](C)CO)C(=O)c2cc(NS(=O)(=O)c3ccc(Cl)cc3)ccc2O[C@@H]1CN(C)Cc1ccc(Cl)c(Cl)c1`, the cytotoxicity call was “active”.

In the case of `C[C@@H]1CCCCO[C@H](CN(C)Cc2ccc(C(=O)Nc3ccccc3N)cc2)[C@@H](C)CN([C@@H](C)CO)C(=O)c2cc(NC(=O)Nc3ccc(C(F)(F)F)cc3)ccc2O1`, the cytotoxicity call was “inactive”.

On to `O=C(O)C[C@@H](O)C(=O)O`, for which the cytotoxicity call was “inactive”.

As to `Cc1c(N)nc([C@H](CC(N)=O)NC[C@H](N)C(N)=O)nc1C(=O)N[C@H](C(=O)N[C@H](C)[C@@H](O)[C@H](C)C(=O)N[C@H](C(=O)NCCc1nc(-c2nc(C(=O)NCCCNCCCCN)cs2)cs1)[C@@H](C)O)[C@@H](O[C@@H]1O[C@@H](CO)[C@@H](O)[C@H](O)[C@@H]1O[C@@H]1O[C@H](CO)[C@@H](O)[C@H](OC(N)=O)[C@@H]1O)c1c[nH]cn1`, the cytotoxicity call is “active”.

With `C[C@@H]1CN([C@H](C)CO)C(=O)c2cc(NC(=O)Cc3cn(C)c4ccccc34)ccc2O[C@H]1CN(C)C(=O)Nc1ccc(C(F)(F)F)cc1`, the cytotoxicity call is “inactive”.

As for `CCCN(C)C[C@H]1OCCCC[C@@H](C)Oc2ccc(NC(=O)C3CCCCC3)cc2C(=O)N([C@H](C)CO)C[C@@H]1C`, the cytotoxicity call was “inactive”.

As to `C[C@@H]1CCCCO[C@@H](CN(C)CC2CCCCC2)[C@@H](C)CN([C@H](C)CO)C(=O)c2cc(NC(=O)Nc3ccc4c(c3)OCO4)ccc2O1`, the cytotoxicity call is “inactive”.

As to `C[C@H](O)[C@H](O)[C@@H](O)[C@@H](O)/C=N/NC(=O)CCCCC(=O)NO`, the cytotoxicity call is “inactive”.

`Cc1noc(C)c1NC(=O)Nc1ccc2c(c1)C(=O)N([C@H](C)CO)C[C@H](C)[C@@H](CN(C)C(=O)Nc1ccc3c(c1)OCO3)OCCCC[C@H](C)O2`: the cytotoxicity call is “inactive”.

Regarding `C=CCNC1=C2C[C@H](C)C[C@H](OC)[C@@H](O)[C@H](C)/C=C(\C)[C@H](OC(N)=O)[C@H](OC)/C=C/C=C(\C)C(=O)NC(=CC1=O)C2=O`, the cytotoxicity call is “active”.
